Here are results for 90 molecules from PubChem BioAssay AID588466 (NMMLSC, 2011).

The structures appear in SMILES notation. Several values for one entry are separate records, joined by “and”; a condition that tells them apart may be missing. Identical values can stand only once. The whole screen tested about 2,100 compounds, of which about 30 (1%) were called active.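 The calls were made as follows: active = compounds whose mean binding response over two repeats is below 75% of the DMSO control; inactive = the rest.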 Only a sample is shown.

For this assay, the target named is Desmoglein-3 (Homo sapiens) (UniProt P32926). Nature of the assay: blockers of pemphigus antibody–desmoglein-3 interaction – biochemical, cherry pick 1, bead-based, flow cytometry, confirmation (AID 588466).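 Also: 100% = 2% DMSO vehicle and 0% = excess soluble DSG3 blocking control.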 The conditions noted are these: Protein G beads with DSG3, scFv-GFP binding, at 10 µM, active compounds read low. For orientation: A flow cytometer gives signals particle by particle.
Sequence of Desmoglein-3 (Homo sapiens) (P32926 whole entry, looked up): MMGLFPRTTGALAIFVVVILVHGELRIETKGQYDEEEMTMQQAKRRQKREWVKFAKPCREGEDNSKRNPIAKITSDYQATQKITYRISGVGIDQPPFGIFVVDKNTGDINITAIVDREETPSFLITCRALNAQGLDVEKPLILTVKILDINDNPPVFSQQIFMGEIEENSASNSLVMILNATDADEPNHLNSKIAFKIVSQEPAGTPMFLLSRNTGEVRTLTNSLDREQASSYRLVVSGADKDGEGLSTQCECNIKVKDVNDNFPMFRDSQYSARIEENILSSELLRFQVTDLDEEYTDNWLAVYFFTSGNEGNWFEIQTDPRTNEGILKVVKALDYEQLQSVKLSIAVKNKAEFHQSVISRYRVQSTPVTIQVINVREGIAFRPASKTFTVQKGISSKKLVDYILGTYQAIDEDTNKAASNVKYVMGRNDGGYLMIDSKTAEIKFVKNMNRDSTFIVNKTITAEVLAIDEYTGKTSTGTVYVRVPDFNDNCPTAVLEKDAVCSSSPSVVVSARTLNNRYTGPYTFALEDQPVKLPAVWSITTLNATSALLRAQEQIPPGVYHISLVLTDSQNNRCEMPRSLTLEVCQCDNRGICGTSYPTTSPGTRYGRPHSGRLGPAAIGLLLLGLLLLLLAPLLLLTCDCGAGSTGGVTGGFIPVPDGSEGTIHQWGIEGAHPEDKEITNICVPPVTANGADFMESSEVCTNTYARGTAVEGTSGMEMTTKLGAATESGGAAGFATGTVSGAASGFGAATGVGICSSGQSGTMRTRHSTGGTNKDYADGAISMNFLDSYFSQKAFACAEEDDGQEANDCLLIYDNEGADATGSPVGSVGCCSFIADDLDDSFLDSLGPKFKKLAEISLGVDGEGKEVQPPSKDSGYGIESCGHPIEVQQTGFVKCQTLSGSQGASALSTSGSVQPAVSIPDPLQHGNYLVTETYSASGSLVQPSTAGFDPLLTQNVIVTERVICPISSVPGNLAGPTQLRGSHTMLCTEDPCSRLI
As to `CCOC(=O)C1=C(O)/C(=C/c2ccc(-c3ccccc3C(=O)O)o2)SC1=Nc1ccc(C)cc1`, the binding response (% of DMSO) is 108% (inactive).
For the molecule `CCOC(=O)c1c(-c2ccccc2)c[nH]c1C`, the binding response (% of DMSO) is 97.4% (inactive).
In the case of `COc1ccc(C(=O)NCc2ccc(C)cc2)cc1S(=O)(=O)N1CCCC1`, the binding response (% of DMSO) was 105% (inactive).
In the case of `O=c1c2nnn(Cc3ccc(Cl)cc3)c2ncn1Cc1ccc(F)cc1` it was 93.7% (inactive); in that of `COc1ccc(OC)c(NS(=O)(=O)c2ccc(-c3coc(C)n3)cc2)c1`, 97.3% (inactive).
Take `COc1ccccc1-c1cc(N)n(S(=O)(=O)c2ccc(F)c(C)c2)n1`: the binding response (% of DMSO) is 100% (inactive).
As to `NNc1nc2c(-c3ccc(Cl)cc3)nnn2c2ccccc12`, the binding response (% of DMSO) was 91.9% (inactive).
Turning to `CCOC(=O)CSc1nnc(-c2ccccc2NC(=O)c2ccccc2)o1`, the binding response (% of DMSO) is 95% (inactive).
As for `COc1ccc(CC(=O)Nc2cccc(C(=O)NN3C(=O)c4ccccc4C3=O)c2C)cc1`, the binding response (% of DMSO) is 102% (inactive).
For `CCOC(=O)c1cccc(NC(=O)c2ccc3c(c2)C(=O)N(CC2CCCO2)C3=O)c1` (stereo not given), the binding response (% of DMSO) was 103% (inactive).
For `CNC(=O)CN1C(=O)NC(c2ccccc2)(c2ccccc2)C1=O`, the binding response (% of DMSO) was 100% (inactive).
The value for `CCOC(=O)N1CCC(n2c(SCC(=O)c3ccccc3)nc3ccsc3c2=O)CC1` was 93.2% (inactive).
On to `COc1ccc(Br)c(C(=O)Nc2cccc(S(=O)(=O)N3CCOCC3)c2)c1`, for which the binding response (% of DMSO) was 98.5% (inactive).
The value for `Cc1ccc(C)n1NC(=O)c1cccs1` was 91.4% (inactive); that for `CC(C)Oc1ccc(C(=O)Nc2c3c(nn2-c2ccccc2)CS(=O)(=O)C3)cc1` was 96.5% (inactive); that for `Cc1ccc(S(=O)(=O)N2CCCCC2)cc1NC(=O)CCNC(=O)c1ccccc1Cl` was 98.5% (inactive).
In the case of `O=C(c1cnn(-c2nc3ccccc3s2)c1)c1ccccc1O` it was 102% (inactive).
On to `O=C(CSc1nnc(CNC(=O)c2ccc(F)cc2)o1)Nc1nccs1`, for which the binding response (% of DMSO) is 99.5% (inactive).
With `CC(=O)Nc1nnc(CCS(=O)(=O)c2ccc(C)c(C)c2)s1`, the binding response (% of DMSO) was 104% (inactive).
With `CSc1nc(C2CC2)cc(-c2cccs2)c1C#N`, the binding response (% of DMSO) was 94.5% (inactive).
With `COc1ccc(C)cc1NS(=O)(=O)c1ccc2c(c1)CCN2C(C)=O`, the binding response (% of DMSO) is 99.4% (inactive).
Regarding `CCOC(=O)c1sc(NC(=O)C(CC)Sc2nccn2C)nc1C` (stereo not given), the binding response (% of DMSO) is 105% (inactive).
Consider `Cc1ccc(Sc2ncccc2COC(=O)Nc2c(C)cccc2C)cc1`, for which the binding response (% of DMSO) is 96.3% (inactive).
Consider `Cc1cnc(NS(=O)(=O)c2ccccc2)c(C)n1`, for which the binding response (% of DMSO) was 98.8% (inactive).
Turning to `CSc1nc2ccc(NC(=O)c3cccs3)cc2s1`, the binding response (% of DMSO) is 102% (inactive).
Regarding `CSCC[C@H](NC(=O)C1CCN(S(=O)(=O)c2ccc(C)cc2)CC1)C(=O)NCc1ccco1`, the binding response (% of DMSO) is 106% (inactive).
As to `O=C(NCc1ccccc1)C1CCN(S(=O)(=O)c2cccc3cccnc23)CC1`, the binding response (% of DMSO) is 109% (inactive) and 103% (inactive).
The value for `Nc1cccc(C(=O)c2ccccc2C(=O)O)c1` was 98.2% (inactive); that for `CC(=O)Nc1ccc(C(=O)OCC(=O)c2ccc(S(=O)(=O)N3CCCCC3)cc2)cc1` was 110% (inactive).
Regarding `CCN(CC(=O)Nc1ccc(S(=O)(=O)N2CCCCC2)cc1)Cc1ccccc1`, the binding response (% of DMSO) was 98% (inactive).
Consider `Cc1cc2ccccc2n1CCNC(=O)c1ccc(S(=O)(=O)N2CCCCC2)cc1`, for which the binding response (% of DMSO) was 94.7% (inactive).
The value for `O=C(CSc1n[nH]c(-c2ccco2)n1)Nc1ccccc1Cl` was 101% (inactive); that for `Fc1ccc2nc(C3CCCCN3Cc3nc(CC4CC4)no3)[nH]c2c1` (stereo not given) was 102% (inactive); that for `CCCCN(CCCC)C(=O)c1cc(Cl)ccc1[N+](=O)[O-]` was 98.8% (inactive).
For `CC1=CCC2C(=O)N(c3ccc(C)c(Br)c3)C(=O)C2C1` (stereo not given), the binding response (% of DMSO) is 109% (inactive).
With `O=C(NCCCN1CCOCC1)c1cc2nc(-c3ccco3)cc(C(F)(F)F)n2n1`, the binding response (% of DMSO) is 101% (inactive).
With `COc1ccc(CNC(=O)c2cnc(C)cn2)cc1`, the binding response (% of DMSO) was 101% (inactive).
The value for `O=C(Nc1ccc(N2CCN(C(=O)c3ccccc3)CC2)cc1)c1cc2ccccc2o1` was 93.8% (inactive).
Take `COc1ccc(C(=O)Nn2c(C)nc3ccccc3c2=O)cc1Br`: the binding response (% of DMSO) was 98% (inactive).
For the molecule `COc1ccc(-c2cc(NC(=O)c3cncn3-c3ccccc3)ccc2OC)cc1`, the binding response (% of DMSO) is 107% (inactive).
For `COc1ccc(-n2ccc(=O)c(C(=O)Nc3ccc(S(=O)(=O)Nc4nccs4)cc3)n2)cc1`, the binding response (% of DMSO) was 99.6% (inactive).
Turning to `Cc1nnc(NC(=O)c2ccc(-c3ccc(Cl)cc3)o2)s1`, the binding response (% of DMSO) was 104% (inactive).
In the case of `COc1ccc(OC)c(NC(=O)NCCc2cccc(Cl)c2)c1` it was 100% (inactive); in that of `N#Cc1c(-c2ccc(F)cc2)cc(-c2ccccc2)nc1SCC(=O)NCC(=O)O`, 99.8% (inactive); in that of `COc1ccccc1CN(C)C[C@@H]1OCc2cnnn2CCCC(=O)N([C@@H](C)CO)C[C@H]1C`, 96.2% (inactive).
As to `COc1ccc(-c2cn3c(C)c(C(=O)NC(C)C)sc3n2)cc1`, the binding response (% of DMSO) was 95.9% (inactive).
Take `CCN(CC)CCn1c2c(c(SCC(=O)Nc3ccc(C)c(F)c3)nc1=O)CCC2`: the binding response (% of DMSO) is 103% (inactive).
As to `Cc1cnc(C(=O)N2CCN(S(=O)(=O)c3cc(C(F)(F)F)cc(C(F)(F)F)c3)CC2)cn1`, the binding response (% of DMSO) was 110% (inactive).
For the molecule `NS(=O)(=O)c1ccc(NC(=O)c2ccc(F)cc2F)c(NC(=O)c2ccc(F)cc2F)c1`, the binding response (% of DMSO) is 104% (inactive).
Consider `COc1ccc(-n2c(SCC(=O)O)nc3sc4c(c3c2=O)CCCC4)cc1`, for which the binding response (% of DMSO) is 103% (inactive).
Consider `COc1ccc(NC(=O)CCCC(=O)c2ccccc2)cc1`, for which the binding response (% of DMSO) was 103% (inactive).
As to `O=S(=O)(NCCOc1ccccc1F)c1ccc(Cl)cc1F`, the binding response (% of DMSO) was 102% (inactive).
On to `S=C(NCCCN1CCOCC1)N1CCN(c2cccc(Cl)c2)CC1`, for which the binding response (% of DMSO) is 100% (inactive).
For `COc1ccc(S(=O)(=O)N2CCCCCC2)cc1N`, the binding response (% of DMSO) was 100% (inactive).
Consider `O=C(NCCCN1CCOCC1)c1cc(-c2cccc(Br)c2)nc2ccccc12`, for which the binding response (% of DMSO) is 102% (inactive).
For the molecule `Cc1ccc([C@H]2C[C@H](n3cc(C4CC4)nn3)[C@@H](O)CN2Cc2cccs2)cc1`, the binding response (% of DMSO) is 119% (inactive).
As for `CC(C)Oc1ccc(C(=O)Nc2ccc(NC(=O)c3ccco3)c(Cl)c2)cc1`, the binding response (% of DMSO) was 100% (inactive).
In the case of `COc1cc(CN2CCC(n3nccc3NC(=O)C3CC3)CC2)cc(OC)c1`, the binding response (% of DMSO) was 104% (inactive).
The value for `CN(c1ccc(C(=O)NC2CC3CCC2C3)cc1)S(C)(=O)=O` (stereo not given) was 101% (inactive); that for `CCOc1ccc2c(c1)C(NC(C)=O)C(=O)N2CCN1CCOCC1` (stereo not given) was 97.4% (inactive); that for `O=C(c1cc(S(=O)(=O)N2CCOCC2)ccc1F)N1CCCc2ccccc21` was 104% (inactive).
On to `COc1ccc(CCN2CC(C(=O)OCC(=O)NC(Cc3ccccc3)C(C)=O)CC2=O)cc1OC` (stereo not given), for which the binding response (% of DMSO) was 102% (inactive).
As for `CCOC(=O)CSc1nc2sc(C)c(C)c2c(=O)n1N`, the binding response (% of DMSO) is 104% (inactive).
In the case of `C=CCN1C2CCCC1CC(NC(=O)Nc1cccc(C(C)=O)c1)C2` (stereo not given) it was 104% (inactive); in that of `Cc1nc(N)sc1-c1csc(Nc2ncccn2)n1`, 95.9% (inactive).
In the case of `O=C(O)c1ccc(-c2ccc(/C=C3\NC(=O)N(Cc4ccc(Cl)cc4)C3=O)o2)cc1Cl`, the binding response (% of DMSO) was 103% (inactive).
As for `COc1ccc2cc(C(=O)COC(=O)COc3ccc4c(C)cc(=O)oc4c3)ccc2c1`, the binding response (% of DMSO) is 91.2% (inactive).
In the case of `COc1ccc(NC(=O)c2ccc(NC(=O)CN3CCN(c4ccccc4)CC3)cc2)cc1` it was 90.4% (inactive).
Regarding `CCOC(=O)c1cc(-c2ccc(/C=C3/C(=O)N(c4ccc(C(=O)O)cc4)N=C3C)o2)ccc1Cl`, the binding response (% of DMSO) is 54.4% (active).
As to `O=C(Nc1cc(Cl)ccc1-n1cncn1)c1cn2ccccc2n1`, the binding response (% of DMSO) is 111% (inactive).
In the case of `CC(=O)N1C(=O)/C(=C2\SC(=S)N(c3c(C)n(C)n(-c4ccccc4)c3=O)C2=O)c2ccccc21` it was 87.6% (inactive); in that of `Cc1ccc(NS(=O)(=O)c2c(C)[nH]c(C)c2C(=O)N2CCCCC2)c(Br)c1`, 101% (inactive).
Turning to `CCCN(CCC)CCNC(=O)Cn1cnc2sc(C)c(S(=O)(=O)N3CCOCC3)c2c1=O`, the binding response (% of DMSO) is 99.3% (inactive).
In the case of `CCc1nnc(NC(=O)CCC(=O)NCc2ccccc2Cl)s1`, the binding response (% of DMSO) was 97.5% (inactive).
The value for `COC(=O)c1ccc(N(C(=O)CNC(=O)c2ccco2)C(C(=O)NCC2CCCO2)c2ccc(OC)c(OC)c2)cc1` (stereo not given) was 104% (inactive).
In the case of `CC(=O)c1ccc(OCC(O)CN2CC(C)OC(C)C2)cc1` (stereo not given) it was 104% (inactive); in that of `O=C1c2ccc(-c3ccc(F)cc3OCc3ccccc3)cc2S(=O)(=O)c2cccc(C(=O)N3CCN(c4ncc(Br)cn4)CC3)c21`, 84.2% (inactive).
For `O=[N+]([O-])c1ccc(OCc2cnc(Cl)s2)c([N+](=O)[O-])c1`, the binding response (% of DMSO) was 107% (inactive).
As for `NC(=O)CC(NC(=O)Cc1cccc2ccccc12)c1ccc(NCCOc2ccccc2)c([N+](=O)[O-])c1` (stereo not given), the binding response (% of DMSO) is 104% (inactive).
For the molecule `O=C1CSC(c2ccncc2)N1Cc1ccco1` (stereo not given), the binding response (% of DMSO) is 106% (inactive).
The value for `COc1ccc(-c2cc(=O)oc3cc(OCC(=O)Nc4ccccn4)ccc23)cc1` was 88.2% (inactive); that for `CCOC(=O)c1c(S(=O)(=O)NCC(C)c2ccccc2)c(C)n(C)c1C` (stereo not given) was 97.9% (inactive); that for `COc1ccc(NC(=O)CSc2nnc(Cc3ccc(C)cc3)c(=O)n2N)cc1` was 92.4% (inactive).
Turning to `COc1cccc(C(=O)Nc2cc(-c3cn4cccnc4n3)ccc2C)c1`, the binding response (% of DMSO) is 102% (inactive).
As for `CCOc1ccc(C(=O)Nc2cccc3cccnc23)cc1`, the binding response (% of DMSO) is 93% (inactive).
For the molecule `Cc1c(C(=O)N2CCN(c3ccc(F)cc3)CC2)sc2nc(-c3ccccc3)cn12`, the binding response (% of DMSO) was 101% (inactive).
For `CCCCCC(=O)N1C[C@@H](O)[C@H](n2cc(-c3ccc(F)cc3)nn2)C[C@@H]1c1ccc(OC)cc1`, the binding response (% of DMSO) is 99.7% (inactive).
For the molecule `CCOC(=O)N1CCC(NC(=O)c2cc3c(-c4ccc(Cl)cc4)nn(C)c3s2)CC1`, the binding response (% of DMSO) was 95.6% (inactive).
The value for `CC1CC(C)CN(c2ncc3c(n2)CC(c2ccccc2)CC3=O)C1` (stereo not given) was 99% (inactive).
Regarding `CCOc1cc(S(=O)(=O)Nc2ccc(Cl)cn2)ccc1F`, the binding response (% of DMSO) is 112% (inactive).
